PubChem BioAssay AID1159567 (Broad Institute, 2015)
Out of some 1,300 compounds screened, about 1,200 (92%) were called active. The set was probably picked from earlier hits. This is one part of the list. Entries with a potency or affinity are not part of this list. Inconclusive results are not listed. No rule for the calls is given here.

test: P. falciparum Dd2 growth inhibitors, dose response, SYBR Green, cherry-picked samples (AID 1159567); details: Plasmodium falciparum Dd2 growth, SYBR Green fluorescence; series mostly up to 19.5 µM; activity change, negative = inhibition: at the top concentration

Activity change, negative = inhibition, inactive:
O=C(O)C[C@@H]1C[C@@H]2c3cc(NS(=O)(=O)c4ccccc4)ccc3O[C@@H]2[C@H](CO)O1 -11.2%, C[C@@H]1CN([C@@H](C)CO)C(=O)c2cc(NC(=O)C3CC3)ccc2O[C@H]1CN(C)CC1CCCCC1 -17.9%, CCC(=O)N[C@H]1C=C[C@H](CC(=O)NCC2CCCCC2)O[C@@H]1CO -5.23%, C[C@H]1CN([C@@H](C)CO)C(=O)CCCn2cc(nn2)CO[C@@H]1CN(C)C(=O)Nc1ccc(N2CCCCC2)cc1 -18.6%, C[C@H]1CN([C@@H](C)CO)C(=O)CCCn2nncc2CO[C@H]1CN(C)C(=O)Nc1ccc(N2CCCCC2)cc1 -18.3%, COc1cccc(CNC(=O)[C@H]2[C@H](CO)[C@H]3Cn4c(cccc4=O)[C@@H]2N3C(=O)C2CCCC2)c1 -12.2%, O=C(c1cccnc1)N1CC2(C1)[C@@H](c1ccccc1)[C@@H](CO)N2C(=O)CC1CC1 -16.6% [at 21 µM], COc1ccc(CNC(=O)C[C@H]2C=C[C@@H](NS(=O)(=O)c3cccc(OC)c3)[C@@H](CO)O2)cc1 -19.1% [at 21 µM], C[C@H](O)C#Cc1cnc2c(c1)C(=O)N([C@@H](C)CO)C[C@@H](C)[C@@H](CN(C)C(=O)Cc1ccncc1)O2 -11.8%, O=C(Nc1ccccc1F)N1C[C@@H]2[C@H](c3ccccc31)[C@H](CO)N2C(=O)C1CCOCC1 -23.9%, O=C(Nc1ccc(F)cc1)N1C[C@H]2[C@@H](c3ccccc31)[C@@H](CO)N2Cc1cocn1 -26%, CN(C)CC#Cc1ccc([C@@H]2[C@H](CO)N3C(=O)CN(C(=O)Cc4cccnc4)C[C@@H]23)cc1 -3.25%, COc1ccc(CN(C)C[C@@H]2OCc3cn(nn3)CCCC(=O)N([C@H](C)CO)C[C@H]2C)cc1 -7.11%, C[C@@H]1CN([C@@H](C)CO)C(=O)c2c(c3ccccc3n2C)-c2ccccc2CO[C@H]1CN(C)Cc1ccc(Cl)c(Cl)c1 -15.5% [at 21 µM], O=C1CN(Cc2ccc(F)cc2)C[C@@H]2[C@@H](c3ccc(Br)cc3)[C@H](CO)N12 -20.1% [at 21 µM], Cc1noc(C)c1NC(=O)Nc1ccc2c(c1)C(=O)N([C@H](C)CO)C[C@@H](C)[C@@H](CN(C)S(C)(=O)=O)O2 -10.7%, COc1ccc2c3c([nH]c2c1)[C@@H](CO)N(C(C)=O)CC31CN(C(=O)CN2CCOCC2)C1 -8.81%, COCC(=O)N1CC2(C1)CN(C(=O)CN1CCOCC1)[C@@H](CO)c1c2c2ccc(OC)cc2n1C -8.46%, CCCNC(=O)Nc1ccc2c(c1)C(=O)N(C)C[C@H](OC)[C@@H](C)CN(C(=O)C1CCOCC1)[C@@H](C)CO2 -5.93%, COCC(=O)Nc1ccc2c(c1)OC[C@@H](C)N(C(=O)NC(C)C)C[C@@H](C)[C@@H](OC)CN(C)C2=O -13.3%, COc1ccccc1S(=O)(=O)N(C)C[C@H]1OCc2cn(nn2)CCCC(=O)N([C@@H](C)CO)C[C@@H]1C -3.07%, CO[C@H]1CN(C)C(=O)c2ccc(NC(=O)CC(F)(F)F)cc2OC[C@@H](C)N(CC2CC2)C[C@H]1C -17.4% [at 21 µM], COc1ccc2c3c(n(C)c2c1)[C@H](CO)N(Cc1cccnc1)CC31CN(C(=O)NC(C)C)C1 -10.2%, N#C[C@H]1[C@@H](c2ccccc2-c2ccccc2F)[C@@H](CO)N1C(=O)C1CCOCC1 -3.56%, N#C[C@@H]1[C@@H](c2ccccc2-c2ccccc2F)[C@H](CO)N1C(=O)C1CC1 -22.6%, N#C[C@@H]1[C@H](c2ccccc2-c2ccccc2F)[C@H](CO)N1C(=O)C1CCOCC1 -20.2%, C[C@@H]1CN([C@H](C)CO)C(=O)c2cc(NC(=O)CCC(F)(F)F)ccc2O[C@H]1CN(C)C(=O)NC1CCCCC1 -20%, C[C@H](CO)N1C[C@H](C)[C@@H](CN(C)C(=O)CCCN(C)C)OCc2cnnn2CCCC1=O -3.7% [at 21 µM], O=C(C[C@@H]1C=C[C@@H](NC(=O)C2CCC2)[C@H](CO)O1)NC1CCC1 -9.66%, CN1C(=O)c2cc(NC(=O)c3ccc4c(c3)OCO4)ccc2OC[C@@H]2O[C@@H](CC(=O)O)CC[C@@H]21 -0.896%, CO[C@@H]1CN(C)C(=O)c2cc(NC(C)=O)ccc2OC[C@@H](C)N(C(=O)Cc2cccnc2)C[C@H]1C 22.8%, COCC#Cc1ccc([C@H]2[C@H](CO)N3C(=O)CN(C(=O)CN4CCOCC4)C[C@@H]23)cc1 -30.4%, CN(C)CC(=O)Nc1ccc2c(c1)[C@@H]1C[C@H](CC(=O)N3CCOCC3)O[C@@H](CO)[C@@H]1O2 -1.66%, C[C@H]1CN([C@@H](C)CO)C(=O)Cc2cc(NC(=O)CCC(F)(F)F)ccc2O[C@H]1CN(C)S(C)(=O)=O 12.8% [at 21 µM], CN(C)C(=O)c1cccc(-c2ccccc2[C@@H]2[C@@H](C#N)N(C(=O)C3CC3)[C@H]2CO)c1 -19.9%, COCC(=O)N1[C@H](C#N)[C@@H](c2ccccc2-c2ccccc2)[C@H]1CO -11.9%, COCC(=O)N1[C@@H](C#N)[C@H](c2ccccc2-c2ccccc2)[C@@H]1CO -22.4% [at 21 µM], CO[C@H]1CN(C)C(=O)c2cc(NS(=O)(=O)c3ccccc3C)ccc2OC[C@H](C)N(C)C[C@H]1C -44.6%, CO[C@H]1CN(C)C(=O)c2ccc(NS(=O)(=O)CC(F)(F)F)cc2OC[C@H](C)N(C)C[C@@H]1C 1.24% [at 21 µM], O=C(C[C@H]1C=C[C@H](NC(=O)Cc2ccccn2)[C@H](CO)O1)NCCc1ccccc1 -6.06%, CCC(=O)N1[C@H](CO)[C@H](c2ccccc2)[C@@H]1CN(CC)C(=O)c1cccc(F)c1 -8.04%, CCCNC(=O)Nc1ccc2c(c1)C(=O)N(C)C[C@@H](OC)[C@H](C)CN(C(=O)C1CCOCC1)[C@@H](C)CO2 -4.92%, CCCNC(=O)Nc1ccc2c(c1)C(=O)N(C)C[C@H](OC)[C@@H](C)CN(C(=O)C1CCOCC1)[C@H](C)CO2 23.2%, COCC(=O)N1[C@H](C#N)[C@@H](c2ccccc2C2=CCCC2)[C@@H]1CO -0.072%, CO[C@H]1CN(C)C(=O)c2cc(NC(C)=O)ccc2OC[C@H](C)N(Cc2ccncc2)C[C@H]1C -11.2%, CO[C@H]1CN(C)C(=O)c2cc(NC(C)=O)ccc2OC[C@H](C)N(Cc2ccncc2)C[C@@H]1C -6.15%
